For 7 molecules, growth results are on record in PubChem BioAssay (NCI).

About 83,000 compounds went through this panel and 20% of them were active in at least one assay; those are over-represented in the sample as a whole.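 A percent growth of 40 corresponds to 60% growth inhibition; 0 means no net growth; -100 means all cells died. Active threshold: below 10.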 A number with no mark means an inactive call. Calls of active or inactive are those of the source.

Test systems include DU-145 prostate; K-562 leukemia; MALME-3M melanoma; MDA-MB-231 breast; RXF 393 renal; SF-268 CNS; SF-295 CNS; SF-539 CNS; UACC-257 melanoma; M14 melanoma; HCT-15 colon; HT29 colon; SNB-75 CNS; SNB-19 CNS; U251 CNS; PC-3 prostate; SK-MEL-5 melanoma; UACC-62 melanoma; SK-MEL-28 melanoma.
Common to all, as to experiment: NCI-60 one-dose screen, 48 h (100 = growth as untreated, 0 = no growth, -100 = all killed)
Common to all, as to conditions: 10 µM unless noted

For the molecule `C[C@@H]1CC[C@@H]2[C@@H]1[C@H](OC(=O)c1ccc3ccccc3c1)[C@]1(C3CCCCC3)C[C@@H](OC(=O)CO)[C@@]2(C)O1`, the growth in the test with DU-145 prostate was 72.1%; in the test on K-562 leukemia, 39.6%; with MALME-3M melanoma it was 99.9%; in the test on MDA-MB-231 breast, 63.1%; in the test with RXF 393 renal, 8.34% (active); with SF-268 CNS, 31.4%. Moreover, the growth was 68.2% with SF-295 CNS; 90.2% in the test with SF-539 CNS; 63.3% in the test with UACC-257 melanoma; 61.4% in the test on M14 melanoma; 40.9% with HCT-15 colon; 20.7% in the test on HT29 colon. The growth was 64.9% in the test on SNB-75 CNS; 84.1% in the test on SNB-19 CNS; 48.9% with U251 CNS; 22.2% in the test with PC-3 prostate; 88.6% with SK-MEL-5 melanoma; 73.6% in the test with UACC-62 melanoma. The growth in the test with SK-MEL-28 melanoma was 70.2%.

Regarding `CCCCCOC(=O)c1ccc(NC(=O)CNCC(C)C)cc1`, the growth is 102% with DU-145 prostate; 88.8% with K-562 leukemia; 107% in the test on MALME-3M melanoma; 57.7% with MDA-MB-231 breast; 89.7% in the test on RXF 393 renal; 95.9% in the test with SF-268 CNS. In addition, the growth was 100% with SF-295 CNS; 102% in the test with SF-539 CNS; 99.3% in the test with UACC-257 melanoma; 97.4% in the test with M14 melanoma; 86.8% with HCT-15 colon; 80.6% with HT29 colon. Moreover, the growth in the test with SNB-75 CNS was 86.3%; with SNB-19 CNS, 90.6%; in the test on U251 CNS, 93.1%; in the test with PC-3 prostate, 65.8%; with SK-MEL-5 melanoma, 95.7%; with UACC-62 melanoma, 91.6%. Moreover, the growth with SK-MEL-28 melanoma is 105%.

Consider `Cc1cc(N(CCCNc2ccnc3cc(Cl)ccc23)Cc2ccccn2)nc(N2CCCC2)n1`, for which the growth in the test with DU-145 prostate is 91.2%; in the test with K-562 leukemia, 9.27% (active); in the test on MALME-3M melanoma it was 70.9%; in the test on MDA-MB-231 breast, 56.2%; in the test on RXF 393 renal it was 54.9%; in the test on SF-268 CNS it was 67.3%. The growth with SF-295 CNS is 75.5%; in the test on SF-539 CNS, 52.3%; with UACC-257 melanoma, 81.6%; in the test on M14 melanoma, 93.7%; in the test with HCT-15 colon it was 48.3%; with HT29 colon it was 44%. The growth was 75.4% in the test on SNB-75 CNS; 91.2% in the test with SNB-19 CNS; 74.8% with U251 CNS; 50.5% in the test with PC-3 prostate; 65.6% in the test on SK-MEL-5 melanoma; 95.1% in the test on UACC-62 melanoma. Further, in the test on SK-MEL-28 melanoma, the growth is 88%.

As to `OC(c1cccc(OCc2ccccc2)c1)c1nnc(-c2ccccc2)o1` (stereo not drawn), the growth in the test on DU-145 prostate was 107%; in the test on K-562 leukemia, 91%; in the test with MALME-3M melanoma, 92.1%; in the test with MDA-MB-231 breast it was 89.9%; in the test on RXF 393 renal, 95.5%; in the test with SF-268 CNS it was 95.3%. The growth is 64% in the test with SF-295 CNS; 93.1% in the test on SF-539 CNS; 94.5% in the test with UACC-257 melanoma; 105% with M14 melanoma; 90% in the test with HCT-15 colon; 116% in the test with HT29 colon. For the same molecule, the growth in the test with SNB-75 CNS is 94.2%; in the test with SNB-19 CNS, 99.4%; in the test on U251 CNS, 96.7%; with PC-3 prostate it was 81%; in the test on SK-MEL-5 melanoma it was 66.4%; in the test on UACC-62 melanoma, 61.7%. For the same molecule, the growth in the test with SK-MEL-28 melanoma is 108%.

Regarding `CC(=O)Nc1nccs1`, the growth in the test on DU-145 prostate was 107%; in the test on K-562 leukemia it was 110%; in the test with MALME-3M melanoma it was 76.8%; in the test with MDA-MB-231 breast, 103%; with RXF 393 renal, 98.6%; in the test with SF-268 CNS, 99.9%. Further, the growth in the test on SF-295 CNS was 101%; with SF-539 CNS, 97%; in the test on UACC-257 melanoma, 94.2%; in the test with M14 melanoma it was 112%; in the test with HCT-15 colon it was 98%; in the test with HT29 colon it was 101%. In addition, the growth was 106% with SNB-75 CNS; 96.3% in the test with SNB-19 CNS; 98.9% with U251 CNS; 96.1% in the test on PC-3 prostate; 101% in the test with SK-MEL-5 melanoma; 92.7% in the test on UACC-62 melanoma. The growth in the test on SK-MEL-28 melanoma is 98.6%.

On to `Clc1ccc2c(NCCCN3CCN(c4nc(-n5ccnc5)nc5ccccc45)CC3)ccnc2c1`, for which the growth in the test with DU-145 prostate is 93.3%; in the test with K-562 leukemia, -48.8% (active); in the test on MALME-3M melanoma it was -83.2% (active); in the test on MDA-MB-231 breast it was 8.95% (active); in the test on RXF 393 renal, 37.1%; with SF-268 CNS, 80%. Besides, the growth was 61.2% in the test with SF-295 CNS; -83.7% (active) with SF-539 CNS; 87.1% with UACC-257 melanoma; -24% (active) in the test with M14 melanoma; -64.6% (active) with HCT-15 colon; -16.2% (active) in the test with HT29 colon. The growth with SNB-75 CNS is 100%; in the test on SNB-19 CNS, 99.5%; in the test with U251 CNS, 97.2%; in the test with PC-3 prostate, 78.4%; in the test with SK-MEL-5 melanoma, -94.8% (active); in the test with UACC-62 melanoma, 93.4%. Further, the growth in the test on SK-MEL-28 melanoma was -86.9% (active).

On to `CCN(CC)N=Nc1nn(C(=O)Nc2ccc(Cc3ccccc3)cc2)c2ccc(Cl)cc12`, for which the growth was 70.5% with DU-145 prostate; 22.3% in the test with K-562 leukemia; 139% with MALME-3M melanoma; 102% in the test on MDA-MB-231 breast; 116% in the test with RXF 393 renal; 76% in the test with SF-268 CNS. The growth in the test on SF-295 CNS was 8.57% (active); in the test with SF-539 CNS it was 77.7%; with UACC-257 melanoma, 55.5%; in the test with M14 melanoma, 22%; in the test on HCT-15 colon, 43.6%; in the test on HT29 colon, 61.8%. Moreover, the growth in the test with SNB-75 CNS was 88.8%; with SNB-19 CNS it was 67.2%; in the test with U251 CNS, 93.4%; with PC-3 prostate, 69.6%; with SK-MEL-5 melanoma it was 56.6%; in the test with UACC-62 melanoma it was 8.7% (active). Also, the growth with SK-MEL-28 melanoma is 70.8%.
